Compound activity from PubChem BioAssay.
D3 ag = qHTS of D3 Dopamine Receptor Agonist: qHTS; D(3) dopamine receptor (Homo sapiens), P35462; D3R DiscoveRx beta-arrestin cells, luminescence, 90 min; max activation, %; actives 0.58% (n = 410,000); in the data active = max activation above about 30%; also: 0% is about no effect
Target sequence (P35462 whole entry, looked up): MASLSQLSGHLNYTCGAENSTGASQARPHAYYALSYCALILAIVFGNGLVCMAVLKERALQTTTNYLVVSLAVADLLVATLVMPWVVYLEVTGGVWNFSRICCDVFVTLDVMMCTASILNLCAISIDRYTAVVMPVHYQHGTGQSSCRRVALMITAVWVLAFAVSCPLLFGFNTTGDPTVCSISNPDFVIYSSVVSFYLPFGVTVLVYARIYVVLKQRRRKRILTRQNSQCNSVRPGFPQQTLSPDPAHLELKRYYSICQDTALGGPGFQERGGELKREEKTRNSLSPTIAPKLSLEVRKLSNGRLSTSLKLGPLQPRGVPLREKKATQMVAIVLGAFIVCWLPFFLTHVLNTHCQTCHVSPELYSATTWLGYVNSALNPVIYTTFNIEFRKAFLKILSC
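Agonist mode: compounds and dopamine controls were applied to plated cells for 90 min at 37 degrees C after an overnight attachment at 1500 cells/well. Luminescent read-out followed 30 - 60 minutes at room temperature with DiscoveRx detection reagent.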
DRD3 antagonist = qHTS of D3 Dopamine Receptor Antagonist: qHTS; D3R cells, DiscoveRx beta-arrestin luminescence, antagonist mode; active compounds read low; D(3) dopamine receptor (Homo sapiens), P35462; actives 2.5% (n = 360,000); AID 652054, 2013; max response, negative = inhibition, %; in the data active = max response below about -50%; inconclusive = no clear call, values can overlap the other calls; also: % is scaled to controls: 0 for no effect and ±100 for the full control effect
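Cells plated overnight at 1500 cells/well, then exposed to library compounds with dopamine controls for 90 minutes at 37 degrees C. DiscoveRx reagent added for 30–60 minutes at room temperature; luminescence read, quantitative HTS format.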
D1 antagonist = Antagonist of Human D 1 Dopamine Receptor: qHTS; D(1A) dopamine receptor (Homo sapiens), P21728; HEK293 TREx D1 cells, calcium flux, dopamine EC80; active compounds read low; activity change, negative = inhibition, % at 10 µM; actives 3.2% (n = 360,000); in the data active = activity change below about -30%; also: % is scaled to controls: 0 for no effect and ±100 for the full control effect
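Antagonism measured as reduced calcium response to an EC80 dopamine addition following 180 s compound pre-read; cells were inducible HEK293 Trex D1 plated overnight at 30 C, read kinetically at 1 cycle/sec.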
D1 agonist = Allosteric Agonists of the Human D1 Dopamine Receptor: qHTS | D(1A) dopamine receptor (Homo sapiens), P21728 | HEK293 T-REx D1 cells, calcium flux, agonist mode | activation, % at 2 µM | actives 1% (n = 360,000) | AID 504660, 2011; in the data active = activation above about 30%; also: 0% is about no effect
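Agonism was scored from calcium flux recorded over 180 s (1 read/s) after pintool compound addition, following a 10-cycle baseline. Cells were inducible force-coupled HEK293 TREx D1, plated overnight at 30 C and loaded with no-wash calcium dye.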
D1 potentiator = Potentiators of Human D1 Dopamine Receptor: qHTS | D(1A) dopamine receptor (Homo sapiens), P21728 | HEK293 TREx D1 cells, calcium flux, dopamine EC20 potentiation | potentiation, % at 10 µM | actives 0.036% (n = 360,000) | AID 504651, 2011; in the data active = potentiation above about 30%; also: 0% is about no effect
* = called active by the depositor. In the library only some 6% were active in any assay of this set; here they are far more common.

What do the screens show for `COCCCNC(=O)c1c(NC(=O)Cc2coc3cc(C)ccc23)sc2c1CCCC2`?
D3 ag: 5; D1 antagonist: -66*; D1 agonist: 1; D1 potentiator: 0

Results for O=C1C=C(c2ccc(CO)cc2)C[C@@H](c2ccc3c(c2)OCO3)C1 ?
D3 ag: -27; DRD3 antagonist: -51*; D1 agonist: 1; D1 potentiator: -1

What do the screens show for `Cc1ccc2ncccc2c1NS(=O)(=O)c1ccccc1`?
D3 ag: -1; DRD3 antagonist: -28; D1 antagonist: -4; D1 agonist: 4; D1 potentiator: -6

What do the screens show for `Cc1cccc(CSc2nc3c(c(=O)[nH]2)C(c2cccc(O)c2)CC(=O)N3)c1` (centres undefined)?
D3 ag: -14; D1 antagonist: 7; D1 agonist: 16; D1 potentiator: 14

Results for CCn1c(=O)c2cc(C(=O)NC3CCC(C)CC3)sc2c2ccccc21 (centres undefined) ?
D3 ag: -15; D1 antagonist: 14; D1 agonist: 4; D1 potentiator: 3

What do the screens show for `CCSc1nnc(NC(=O)C2C3C=CC(C3)C2C(=O)O)s1` (centres undefined)?
D3 ag: 7; DRD3 antagonist: 29; D1 antagonist: -46*; D1 agonist: 3; D1 potentiator: -10

Results for COc1ccc(OCCOc2ccc(N(C)S(=O)(=O)c3ccccc3)cc2)cc1 ?
D3 ag: 3; DRD3 antagonist: -11; D1 antagonist: -27; D1 agonist: 42*; D1 potentiator: -2

Results for CC1Nc2ncnc(N3CCN(c4ccccc4)CC3)c2N(Cc2ccc(Br)cc2)C1=O (centres undefined) ?
D3 ag: -79; DRD3 antagonist: -156*; D1 antagonist: -18; D1 agonist: -1; D1 potentiator: 0

What do the screens show for `COc1cc(C(=O)NCc2ccccc2)ccc1OC(F)F`?
D3 ag: -6; DRD3 antagonist: 43; D1 antagonist: -17; D1 agonist: 3; D1 potentiator: 6

How did CCOC(=O)C(=CNc1ccc(Cl)cn1)C(=O)OCC do in these assays?
D3 ag: 13; DRD3 antagonist: 37; D1 antagonist: -40*; D1 agonist: 1; D1 potentiator: 0

How did CCOc1ccc(-c2nnc(SCC(=O)NCc3ccccc3)nc2-c2ccc(OCC)c(OC)c2)cc1OC do in these assays?
D3 ag: 1; D1 antagonist: 3; D1 agonist: 10; D1 potentiator: -2

How did CC(CCc1ccc(O)cc1)NCc1ccc(Br)cc1 (centres undefined) do in these assays?
D3 ag: 80*; DRD3 antagonist: 18; D1 antagonist: 7; D1 agonist: 31*; D1 potentiator: -12

Results for CCOc1ccccc1/C=C/C(=O)c1ccc(Cl)cc1 ?
D3 ag: -7; DRD3 antagonist: 13; D1 antagonist: -32*; D1 agonist: 8; D1 potentiator: -6

Results for CCOc1cc(/C=C/C(=O)c2ccc(OC)c(CN3CCOCC3)c2)cc(Br)c1O ?
D3 ag: 1; DRD3 antagonist: -20; D1 antagonist: -1; D1 agonist: 41*; D1 potentiator: -5

What do the screens show for `COc1ccc(Cl)cc1-c1cc(C(=O)NCc2cccc(Cl)c2)[nH]n1`?
D3 ag: -13; DRD3 antagonist: -71*

How did CCOC(=O)c1ccc(NC(=O)N2CCOc3ccccc32)cc1 do in these assays?
D3 ag: -14; D1 antagonist: -30*; D1 agonist: 9; D1 potentiator: -5

Results for CC(Oc1ccccc1)C(=O)Nc1cccc(-c2nc3ccccc3[nH]2)c1 (centres undefined) ?
D3 ag: -2; DRD3 antagonist: 11; D1 antagonist: -40*; D1 agonist: 14; D1 potentiator: -9

How did CCc1ccc(-c2nc(CN3CCC(C(=O)NCc4ccccc4OC)CC3)c(C)o2)cc1 do in these assays?
D3 ag: -9; DRD3 antagonist: -17; D1 antagonist: -17; D1 agonist: 41*; D1 potentiator: -6

What do the screens show for `CCNc1nc(OC)nc(Oc2ccc(=O)[nH]n2)n1`?
D3 ag: 3; D1 antagonist: -3; D1 agonist: -1; D1 potentiator: -2

How did Cc1cc(C)c(C(=O)CC(=O)c2ccccc2Cl)c(O)c1 do in these assays?
D3 ag: -12; DRD3 antagonist: -64*; D1 antagonist: 2; D1 agonist: 8; D1 potentiator: 6

Results for Cc1cccc(CSc2ccc3nnc(CCNS(=O)(=O)c4ccccc4)n3n2)c1 ?
D3 ag: 0; D1 antagonist: 5; D1 agonist: 0; D1 potentiator: -1

How did CCOC(=O)c1c(S(=O)(=O)N2CCC(C(=O)N3CCN(c4cc(C)ccc4C)CC3)CC2)c(C)n(C)c1C do in these assays?
D3 ag: -13; D1 antagonist: -92*; D1 agonist: 0; D1 potentiator: -2

Results for NS(=O)(=O)OCCCc1ccccc1 ?
D3 ag: -9; DRD3 antagonist: inconclusive; D1 antagonist: -37*; D1 agonist: 1; D1 potentiator: -3

What do the screens show for `Cc1ccccc1-c1csc2ncnc(Sc3nnnn3C)c12`?
D1 antagonist: 2; D1 agonist: -1; D1 potentiator: 8

How did Cc1cc(N2CCN(C)CC2)nc2ccc(NC(=O)c3ccc(C(C)(C)C)cc3)cc12 do in these assays?
D3 ag: -6; D1 antagonist: -75*; D1 agonist: 20; D1 potentiator: 0

What do the screens show for `O=C(N/N=C/c1ccc([N+](=O)[O-])cc1)c1ccc(NS(=O)(=O)c2cccs2)cc1`?
D3 ag: -1; DRD3 antagonist: 0; D1 antagonist: -11; D1 agonist: 1; D1 potentiator: -4

What do the screens show for `N#C/C(C(=O)N1CCOCC1)=C1/SC(Cc2ccccc2)C(=O)N1c1ccccc1` (centres undefined)?
D3 ag: -4; DRD3 antagonist: -51*; D1 antagonist: -7; D1 agonist: 4; D1 potentiator: 7

How did CC(=O)c1cccc(NC(=S)NC(=O)c2ccc(C)cc2Cl)c1 do in these assays?
D3 ag: 1; DRD3 antagonist: 21; D1 antagonist: -19; D1 agonist: 6; D1 potentiator: 0

Results for COc1cc(/C=N/NC(N)=O)ccc1OC(=O)c1ccco1 ?
D3 ag: 22; DRD3 antagonist: 4; D1 antagonist: -35*; D1 agonist: 4; D1 potentiator: -3

What do the screens show for `Cc1ccc(NC(=O)c2cc(-c3cccs3)nc3ccccc23)nc1`?
D3 ag: 7; DRD3 antagonist: 75; D1 antagonist: -48*; D1 agonist: 1; D1 potentiator: -11
